High-throughput results from PubChem.
Compounds with a hit are over-represented: about 9% of the library has one in this group of screens.
ALOX12 inh: ALOX12 (human) lipoxygenase inhibition. 1.1% of 580,000 active. Potency, µM (doses to about 108 µM), for inactives: at the top dose activity change, negative = inhibition, hits mostly inhibitors. purified 12hLO, xylenol orange hydroperoxide absorbance. AID 1671190; note: % is set by controls: 0 for no effect and ±100 for the full control effect
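Purified human 12hLO at 150 nM in 25 mM Hepes, 0.01% Triton X-100, pH 7.0, preincubated 15 min at room temperature with compound. Reaction started with 40 uM arachidonic acid, 30 min at room temperature. Hydroperoxide measured by Fe-xylenol orange, 573/405 nm absorbance ratio.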
JMJD2A Tudor: inhibitors of human JMJD2A Tudor domain | Potency, µM (titrated, usually from 114 µM), for inactives: top-dose activity change, negative = inhibition, usual class: inhibitors | AlphaScreen JMJD2A-Tudor / H3K4me3 peptide binding | 4.4% of 390,000 active; note: % is set by controls: 0 for no effect and ±100 for the full control effect; nearly all actives have a fitted effect of over 50% in size
HP1b chromo inh: blocks HP1-beta chromodomain binding to methylated histone tails. AID 540317. P83916. 0.56% of 390,000 active. AlphaScreen HP1-beta / biotin-H3K9me3 peptide binding. Potency, µM (doses to about 114 µM), for the others: at the top dose activity change, negative = inhibition, actives largely listed as inhibitors; note: nearly all actives have a fitted effect of over 70% in size
Target sequence (P83916 whole entry, looked up): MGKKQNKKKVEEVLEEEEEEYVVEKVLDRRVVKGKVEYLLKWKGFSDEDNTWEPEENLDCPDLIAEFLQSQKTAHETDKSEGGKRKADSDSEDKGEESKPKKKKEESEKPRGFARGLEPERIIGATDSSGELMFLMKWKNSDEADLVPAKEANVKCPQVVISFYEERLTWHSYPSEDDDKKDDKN
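Compound inhibition of the preformed complex between 50 nM HP1-beta and 50 nM biotinylated H3K9me3 peptide was read by AlphaScreen. Buffer was PBS pH 7.4 with 0.01% Tween-20. Incubations ran 30 min at room temperature, with 10 ug/mL donor/acceptor beads.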
BAZ2B block: inhibitors of human BAZ2B bromodomain. Q9UIF8. AlphaScreen BAZ2B-H3K14Ac peptide displacement. Potency, µM (series often up to 114 µM), inactives show top-dose activity change, negative = inhibition, usual class: inhibitors. 4.4% of 360,000 active; note: % is set by controls: 0 for no effect and ±100 for the full control effect; nearly all actives have a fitted effect of over 60% in size
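Inhibition is scored as reduced AlphaScreen emission. The BAZ2B/b-H3(5-23)K14Ac complex (50 nM each) in PBS pH 7.4, 0.01% Tween-20 meets compound (up to 110 uM) for 30 min at RT before bead addition.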
G9a inh: G9a (human) methyltransferase inhibition; 8.8% of 350,000 active; G9a H3K9 monomethylation, AlphaScreen, 2 h; Potency, µM (series often up to 102 µM), inactives show top-dose activity, negative = inhibition, usual class: inhibitors; Q96KQ7; note: % is set by controls: 0 for no effect and ±100 for the full control effect; nearly all actives have a fitted effect of over 75% in size
Target sequence (Q96KQ7 913-1193 limits assumed): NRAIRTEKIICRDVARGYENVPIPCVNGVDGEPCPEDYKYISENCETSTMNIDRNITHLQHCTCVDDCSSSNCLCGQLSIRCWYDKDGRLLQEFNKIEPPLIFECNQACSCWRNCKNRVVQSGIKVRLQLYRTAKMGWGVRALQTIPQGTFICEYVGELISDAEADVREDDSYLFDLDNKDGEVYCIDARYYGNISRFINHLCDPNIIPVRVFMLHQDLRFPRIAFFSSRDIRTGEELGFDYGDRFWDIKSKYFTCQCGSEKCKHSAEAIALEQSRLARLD
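Readings reflect AlphaScreen signal from monomethyl-H3K9 antibody detection. HMT at 20 nM; substrate b-H3K9 500 nM; cofactor SAM 20 uM; 2 h RT reaction; compounds tested as titrations in qHTS with 15 min preincubation.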
PLK1 PBD inh: PLK1 (human) polo-box domain binding inhibition; Potency, µM, for the others: max response, negative = inhibition, actives largely listed as inhibitors; Plk1 PBD binding of FITC phosphopeptide, fluorescence polarization; AID 720504; 2.8% of 360,000 active; note: series mostly up to about 57 µM; % is set by controls: 0 for no effect and ±100 for the full control effect; nearly all actives have a fitted effect of over 65% in size
The depositor's hits bear a star; ? = inconclusive; . = not tested or not shown; [ ] = remark or other dose. Calls come from the whole dose curve; as a rule, active = well fitted curve in the direction sought with a large enough effect; inconclusive = small, poorly fitted or top-dose-only effect, or another doubt; inactive = no such curve, though single readings can be large; an effect the other way counts as inactive or inconclusive. Potency is the fitted concentration of half-maximal effect.

SMILES | ALOX12 inh | JMJD2A Tudor | HP1b chromo inh | BAZ2B block | G9a inh | PLK1 PBD inh
COc1cc(/C=N/NC(=O)c2ccc3c(c2)OCCO3)c(Br)c(Br)c1O | 14.2% | -14.5% | -10.5%[57 µM] | -27.4% | 44.7µM* | ?
CCNC(=O)CN(c1ccccc1OC)S(=O)(=O)c1cccs1 | 10.0% | -13.6% | 8.3% | 3.6% | 4.3%[59 µM] | -3.5%
COc1ccc(/C=C/C(=O)c2cc(Cl)cc(Cl)c2O)c(OC)c1 | -3.2% | -6.4% | 28.4% | -36.1% | -3.2% | 2.3%
CCOC(=S)N/C(=N\S(C)(=O)=O)c1ccccc1 | ? | -11.0%[11.4 µM] | 19.4% | -18.6% | 15.8µM* | 16.8µM*
O=C(O)C1Nc2c(O)cccc2C2C=CCC12 (stereo not given) | 87.9% | 2.51µM* | 28.2µM* | 1.58µM* | 10µM* | 26.7µM*
O=C(CSc1nc2ccccc2n1Cc1ccc(F)c(Cl)c1)N1CCN(c2ccc(F)cc2)CC1 | 2.1% | -15.3% | 19.9% | 2.8% | 13.1%[59 µM] | .
COc1ccc(C(=O)Nc2cc3c(cc2N2CCOCC2)n(C)c(=O)n3C)cc1OC | . | -19.5% | 36.9% | ? | 26.8% | 1.4%
CCc1ccc(CNC(=O)C2CCN(c3nnc(-n4c(C)ccc4C)s3)CC2)cc1 | -17.2% | -25.8% | 10.3% | -14.0% | -2.2%[59 µM] | .
CC(C)/C=C1\CC/C(=C\c2ccc(N(C)C)cc2)C1=O | -17.2% | -4.1% | 41.4% | 12.1% | 20.1% | 32.2%
O=C(Cn1cnc([N+](=O)[O-])n1)N/N=C/c1cccc(Cl)c1 | 0.5% | -16.0% | 38.0% | -14.3% | 18.9%[59 µM] | -4.1%
NC(=O)CN1CCN(c2cccc(Cl)c2)CC1 | 0.3% | -9.5% | 33.5% | -5.1% | 12.7% | -2.3%
CC(C)(C)C(=O)Nc1cccc(C(=O)c2cccc(NC(=O)C(C)(C)C)c2)c1 | 0.0% | ? | -6.2% | -6.0% | 1.6% | 23.8µM*
COc1ccccc1-c1n[nH]c(=S)n1-c1ccccc1 | ? | 7.94µM* | 36.7% | -27.4% | 2.51µM* | -20.1%
O=S(=O)(c1ccccc1)c1nc(-c2cccc(Cl)c2)oc1N1CCOCC1 | -26.6% | -35.5% | -0.3% | ? | 39.8µM* | -11.7%
O=C(COc1ccccc1Cl)NCc1nc(-c2ccccc2)no1 | 98.9% | 0.0% | 44.7% | -5.7% | 65.7% | 0.3%
O=S(=O)(Nc1cc(C(F)(F)F)ccc1N1CCOCC1)c1ccc2ccccc2c1 | ? | -7.3% | 59.0% | -1.6% | 50.1µM* | -13.3%
CN(CC(=O)Nc1ccc(N2CCOCC2)cc1)C(=O)c1cc(F)c(F)cc1Cl | -19.5% | -19.4% | -16.8% | -2.3% | 7.8%[0.501 µM] | -6.7%
CN(C)C(=O)CSc1nc2ccc(C(=O)c3ccccc3)cc2[nH]1 | 8.5% | 6.3% | 39.9% | 5.2% | 10.4%[0.501 µM] | 0.7%
COC(=O)c1c(-c2cccs2)csc1NC(=O)c1cc(OC)c(OC)c(OC)c1 | ? | 89.1µM* | ? | ? | ? | .
O=C(O)CS(=O)(=O)CC(=O)O | -56.7% | ? | 6.4% | 79.4µM* | ? | -9.4%
COc1cc2nc(-c3cc(F)ccc3O)nc(N[C@@H]3CNC[C@@H]3C(C)(C)O)c2cc1OC | 2.43µM* | . | . | . | . | .
COc1ccc(OC)c(NC(=O)c2c(NC(=O)CCC(=O)O)sc3c2CCCCC3)c1 | ? | ? | -19.3% | -37.3% | 44.7µM* | -9.8%
CC(OC(=O)c1oc2ccccc2c1CSC1CCCCC1)C(=O)NC(N)=O (stereo not given) | -0.6% | -11.0% | 1.0% | ? | 9.2%[12.7 µM] | -13.6%
NC(=O)CNC(=O)C1CCCc2c1[nH]c1ccc(Cl)cc21 (stereo not given) | ? | -25.9% | 5.7% | -22.5% | 1.7%[12.7 µM] | -12.1%
S=C(c1ccccc1)N1CCN(c2ccccc2)CC1 | -8.1% | -34.9% | ? | . | . | 26.7µM*
SMILES | ALOX12 inh | JMJD2A Tudor | HP1b chromo inh | BAZ2B block | G9a inh | PLK1 PBD inh
CC(C)c1ccc(CNc2ccc(N3CCOCC3)c(C(=O)O)c2)cc1 | -3.4% | . | . | . | . | .
C#CCOCCOCCOCCNc1nc(N2CCN(C(=O)[C@H]([C@@H](C)CC)n3cc([C@@H](N)CO)nn3)CC2)nc(N2CCN(C(=O)[C@H](CCCCN)n3cc([C@@H](N)CO)nn3)CC2)n1 | -8.4% | 56.2µM* | 60.9% | . | . | -17.5%
O=C(/C=C/c1ccco1)c1cccc([N+](=O)[O-])c1 | 25.1µM* | 35.5µM* | ? | . | . | -20.2%
COc1ccc2[nH]cc(C(C(=O)O)N3CCN(CCOc4ccc(Cl)cc4)CC3)c2c1 (stereo not given) | -19.9% | . | . | . | . | .
O=C(/C=C/c1ccc(-c2ccccc2[N+](=O)[O-])o1)c1ccco1 | ? | 17.8µM* | 39.8µM* | 39.8µM* | 14.1µM* | -18.6%
COc1ccc(Nc2nc(N)nc(CN(C)C3CCCCC3)n2)cc1 | 5.0% | 44.7µM* | 13.3% | 31.6µM* | 3.6% | -3.1%
Cc1ccc2c(c1)C(=O)c1c(C(=O)O)cccc1-2 | -23.0% | -18.0%[11.4 µM] | -14.1% | -13.2% | -31.7% | -27.3%
Cc1ccc(O)c(NC(=S)NC(=O)/C=C/c2ccco2)c1 | ? | -23.1% | 24.2% | -23.8% | -3.7% | -18.8%
COc1ccc(NC(=O)c2ccccc2)c([N+](=O)[O-])c1 | -5.8% | -35.7% | -22.9% | ? | 79.4µM* | -1.3%
CCc1cccc(CC)c1NC(=O)CSc1nc2ccc(N3C(=O)C4C(C3=O)[C@H]3C=C[C@@H]4C3)cc2s1 (stereo not given in full) | ? | -18.8% | -14.8% | -35.0% | 1.41µM* | -5.0%
CCCCC(=O)OCC(=O)c1[nH]c(C)c(C(C)=O)c1C | -26.3% | -12.7% | 23.8% | ? | 3.8% | -10.2%
CCN(CC(=O)Nc1ccc(NC(C)=O)cc1)C(=O)/C=C/c1ccco1 | -0.7% | -6.8% | 8.6% | -21.5% | 50.1µM* | -3.0%
Cc1cc(=O)n2cccc(O)c2n1 | -11.4% | ? | -8.9% | 12.6µM* | . | ?
CC1CC(C)CN(CCCNC(=O)c2c(O)nc3ccccn3c2=O)C1 (stereo not given) | 7.6% | -9.2% | 24.4% | 7.3% | -34.6% | 4.6%
COc1ccc(CN2C(=O)[C@@H]3C[C@@H](CN3CC3CC3)Oc3ccccc32)cc1 | -0.3%[176 µM] | . | . | . | . | .
CN1CCN(c2oc(-c3ccco3)nc2S(=O)(=O)c2ccccc2)CC1 | -33.6% | -8.9% | 27.7% | 3.2% | ? | -4.2%
O=c1c2c(nc3cc(-c4ccccc4Cl)[nH]n13)CCS2 | 39.8µM* | -16.8% | 26.3% | -5.6% | . | -19.4%
COc1ccc(/C=C/C(=O)N(CC(C)C)C2CCS(=O)(=O)C2)cc1 (stereo not given) | -2.1% | 4.8% | 28.6% | 8.1% | 3.1% | 2.9%
